Screening results from PubChem BioAssay.
PI5P4K alpha inh: inhibitors of human PI5P4K alpha; P48426; max response, %; 1.2% of 330,000 active; PI5P4Kalpha enzyme, ADP-Glo luminescence, 60 min; hits give low values; active = max response of -50% or lower; inconclusive = between -30% and -50%; inactive = -30% or higher; also: value at the top dose of about 77 µM; % is scaled to controls: 0 for no effect and ±100 for the full control effect
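ADP-Glo luminescence end-point read after a 60 min room-temperature kinase reaction of PI5P4Kalpha plus substrate, initiated with ATP at 5 microM final. Buffer: 0.038 M HEPES pH 7.4, EGTA, 0.1% CHAPS, 5% DMSO.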
JMJD2A Tudor: inhibitors of human JMJD2A Tudor domain; AID 504339; Potency, µM (highest dose often 114 µM), for the others: top-dose activity change, negative = inhibition, usual class: inhibitors; AlphaScreen JMJD2A-Tudor / H3K4me3 peptide binding; 4.4% of 390,000 active; also: potency is read from the fitted curve at half-maximal effect; % is scaled to controls: 0 for no effect and ±100 for the full control effect; nearly all actives have a fitted effect of over 50% in size
Target sequence (O75164 whole entry, looked up, the tested form may be a part): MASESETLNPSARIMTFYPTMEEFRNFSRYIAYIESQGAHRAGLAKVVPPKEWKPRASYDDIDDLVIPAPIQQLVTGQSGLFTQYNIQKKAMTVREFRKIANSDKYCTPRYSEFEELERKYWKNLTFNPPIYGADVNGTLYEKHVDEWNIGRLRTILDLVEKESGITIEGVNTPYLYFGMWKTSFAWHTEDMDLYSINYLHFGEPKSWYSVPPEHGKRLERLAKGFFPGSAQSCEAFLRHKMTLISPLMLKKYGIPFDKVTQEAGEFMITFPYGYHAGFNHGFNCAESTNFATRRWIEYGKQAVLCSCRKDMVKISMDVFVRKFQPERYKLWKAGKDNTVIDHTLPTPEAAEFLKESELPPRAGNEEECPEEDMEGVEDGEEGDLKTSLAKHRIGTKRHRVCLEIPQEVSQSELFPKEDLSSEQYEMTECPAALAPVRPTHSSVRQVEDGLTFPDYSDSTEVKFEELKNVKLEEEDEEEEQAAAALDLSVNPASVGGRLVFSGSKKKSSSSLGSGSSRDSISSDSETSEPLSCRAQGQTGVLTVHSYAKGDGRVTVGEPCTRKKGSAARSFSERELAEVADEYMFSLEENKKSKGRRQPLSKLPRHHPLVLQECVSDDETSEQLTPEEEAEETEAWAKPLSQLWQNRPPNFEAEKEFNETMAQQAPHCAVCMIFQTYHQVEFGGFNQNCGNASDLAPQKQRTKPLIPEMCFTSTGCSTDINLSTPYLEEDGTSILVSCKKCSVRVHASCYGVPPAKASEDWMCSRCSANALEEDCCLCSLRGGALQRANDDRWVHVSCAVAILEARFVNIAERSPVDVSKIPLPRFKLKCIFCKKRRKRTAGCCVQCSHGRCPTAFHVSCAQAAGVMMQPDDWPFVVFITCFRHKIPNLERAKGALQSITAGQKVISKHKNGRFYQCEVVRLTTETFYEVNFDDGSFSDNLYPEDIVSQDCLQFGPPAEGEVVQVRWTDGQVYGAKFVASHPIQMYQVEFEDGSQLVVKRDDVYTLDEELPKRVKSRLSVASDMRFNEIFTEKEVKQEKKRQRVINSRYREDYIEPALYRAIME
HP1b binding inh: HP1-beta chromodomain-methylated histone interaction inhibition. AlphaScreen HP1-beta / biotin-H3K9me3 peptide binding. Potency, µM (top dose mostly 114 µM), inactives show at the top dose activity change, negative = inhibition, actives largely listed as inhibitors. 0.56% of 390,000 active. AID 540317; also: potency is read from the fitted curve at half-maximal effect; nearly all actives have a fitted effect of over 70% in size
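HP1-beta protein (50 nM final) preincubated 30 min at room temperature with biotinylated H3(1-18)K9me3 peptide (50 nM) in PBS pH 7.4, 0.01% Tween-20, then compound added for 30 min. AlphaScreen streptavidin donor/nickel chelate acceptor beads (10 ug/mL final), 30 min dark, luminescence read.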
PLK1 PBD block: blocks phosphopeptide binding to human PLK1 polo-box domain | Potency, µM, inactives show max response, negative = inhibition, most hits filed as inhibitors | AID 720504 | 2.8% of 360,000 active | Plk1 PBD binding of FITC phosphopeptide, fluorescence polarization; also: potency is read from the fitted curve at half-maximal effect; series mostly up to about 57 µM; % is scaled to controls: 0 for no effect and ±100 for the full control effect; nearly all actives have a fitted effect of over 65% in size
BAZ2B block: blocks human BAZ2B; Q9UIF8; AlphaScreen BAZ2B-H3K14Ac peptide displacement; Potency, µM (titrated, usually from 114 µM), without a hit: at the highest dose activity change, negative = inhibition, hits mostly inhibitors; 4.4% of 360,000 active; AID 504333; also: potency is read from the fitted curve at half-maximal effect; % is scaled to controls: 0 for no effect and ±100 for the full control effect; nearly all actives have a fitted effect of over 60% in size
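AlphaScreen luminescence quantifies BAZ2B engagement of H3K14Ac peptide; the protein and biotinylated peptide are both at 50 nM final, buffer PBS pH 7.4 with 0.01% Tween-20, all steps at room temperature.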
G9a inh: blocks human histone lysine methyltransferase G9a; G9a H3K9 monomethylation, AlphaScreen, 2 h; Potency, µM (titrated, usually from 102 µM), without a hit: top-dose activity, negative = inhibition, usual class: inhibitors; 8.8% of 350,000 active; Q96KQ7; AID 504332; also: potency is read from the fitted curve at half-maximal effect; % is scaled to controls: 0 for no effect and ±100 for the full control effect; nearly all actives have a fitted effect of over 75% in size
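Chemiluminescent proximity detection of H3K9 monomethylation, read after 10 min bead incubation in the dark. Reaction: 20 nM G9a, 500 nM biotin-H3K9 peptide, 20 uM SAM cofactor, 2 h, room temperature, following 15 min enzyme-compound preincubation.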
* hit, by the source's call; ? = inconclusive; · = not tested or not shown; ! = not active in a repeat; [ ] = remark or other dose. Hits are enriched below; roughly 12% of the tested compounds scored in any of these assays. Unless noted, calls follow the shape of the dose curve; as a rule, active = well fitted curve in the direction sought with a large enough effect; inconclusive = small, poorly fitted or top-dose-only effect, or another doubt; inactive = no such curve, though single readings can be large; an effect the other way counts as inactive or inconclusive.

SMILES | PI5P4K alpha inh | JMJD2A Tudor | HP1b binding inh | PLK1 PBD block | BAZ2B block | G9a inh
Cc1cc(Cl)ccc1OCC(=O)N(Cc1ccc(N(C)C)cc1)CC1CCCO1 (stereo not drawn) | · | 28µM* | ? | · | 11µM* | 18µM*
COc1cc(NS(=O)(=O)c2ccc(NC(=O)c3cccs3)cc2)nc(OC)n1 | 5 | -19% | -3% | 0% | -15% | -14%
O=C(CCS(=O)(=O)c1ccccc1)Nc1nc2cc3c(cc2s1)OCCO3 | 1 | -25% | 38% | -18% | 79µM* | ?
Cc1ccc(-n2c(CCC(=O)O)ccc2-c2cccs2)cc1 | · | ? | -7% | -17% | 50µM* | ?
Cc1c(Cl)cccc1N1CCn2c1nc1c2c(=O)n(CC(=O)O)c(=O)n1C | · | -9% | 25% | · | -17% | 9%[59 µM]
COc1cccc2cc(C(=O)NNC(=O)c3ccc(Br)cc3)c(=O)oc12 | -12 | 79µM* | ? | -27% | -8% | 45µM*
CC1CCC(NC(=O)C2CCN(S(=O)(=O)c3ccc4nc5c(c(C(=O)O)c4c3)CC(C)CC5)CC2)CC1 (stereo not drawn) | -3 | -6% | 17% | -12% | -16% | 50µM*
COc1cccc(-n2cc(C(=O)Nc3cc(OC)c(OC)c(OC)c3)c3ccccc3c2=O)c1 | · | 1% | 56% | · | 12% | 13%[59 µM]
Cc1cccc(C(=O)N2[C@@H](C(C)C)COc3cc(Br)ccc3S2(=O)=O)c1 | -17 | -23% | 62% | 21µM* | · | ·
NC(=O)COC(=O)c1cc(-c2ccco2)nc2ccccc12 | -28 | -19% | 6% | -27% | -24% | 16µM*
COc1cc(Cl)c(C)cc1N1C(=O)CN(Cc2ccccc2)C1=S | -7 | -3% | 11% | 24µM* | -24% | 35µM*
N#CCC(=O)N1CCN(C(c2ccccc2)c2ccccc2)CC1 | 7 | 0% | 43% | 7% | · | ·
CC(=Nc1ccccc1)C1=C(O)C(Cc2ccccc2)NC1=O (stereo not drawn) | -5 | -12% | ? | -6% | · | ·
COc1ccc(OCC(=O)Nc2ccc3c(c2)nc(CCN2CCOCC2)n3C)cc1 | · | -20% | 16% | -6% | 0% | 56µM*
COc1ccc(CCn2nc(C)c([N+](=O)[O-])c2C)cc1 | 2 | -2% | 37% | 0% | -1% | -3%
COc1cc(OC)nc(NC(C)=O)n1 | · | 3% | 28% | -24% | 8% | ·
O=C(O)c1cc([N+](=O)[O-])c(Sc2nc3ccccc3[nH]2)c([N+](=O)[O-])c1 | -27 | -7% | 26% | 21µM* | -7% | 40µM*
CS(=O)(=O)c1ccccc1-c1csc(N2CCC(C(N)=O)CC2)n1 | · | ? | -8% | · | 7% | 5%[12.7 µM]
CCOC(=O)c1c(-c2ccccc2)oc2ccc(N(C(C)=O)S(=O)(=O)c3ccc(CC)cc3)cc12 | · | -1% | 18% | · | -12% | 6%[59 µM]
Cc1ccc(N2CC(c3nnc(Cc4ccc(Cl)cc4)o3)CC2=O)cc1 (stereo not drawn) | · | -9% | 24% | · | -6% | -31%[59 µM]
COc1cccc(C2c3c(ncn(CCN4CCOCC4)c3=N)Oc3ccc4ccccc4c32)c1 (stereo not drawn) | · | -35% | · | · | · | ·
COc1ccc(NC(=O)CSc2nnnn2-c2ccccc2F)cc1 | 2 | -11% | 20% | -17% | -9% | ?
CCOc1cc(C)nc(NCCc2ccc(OC)c(OC)c2)n1 | · | -24% | 24% | 2% | -5% | 5%[12.7 µM]
Cc1ccc(-c2cc(NC(=O)C(C)Oc3ccccc3F)on2)cc1 (stereo not drawn) | · | 9% | 81% | · | 17% | 12%[59 µM]
CCN(CC)c1ccc(-n2c(C)c(C(C)=O)c(C(C)=O)c2C)cc1 | 0 | 89µM* | ? | -1% | · | ?
SMILES | PI5P4K alpha inh | JMJD2A Tudor | HP1b binding inh | PLK1 PBD block | BAZ2B block | G9a inh
CC(NC(=O)C1CCC1)c1ccc2c(c1)OCO2 (stereo not drawn) | · | -7% | 24% | -1% | 10% | 16%[12.7 µM]
COC(=O)c1ccc([C@H]2Nc3ccc(S(=O)(=O)Nc4ccc(F)cc4)cc3[C@H]3C=CC[C@H]32)cc1 | · | ? | -14% | · | ? | 5.6µM*
CCOC(=O)C1CCN(C(=O)C2CCN(S(=O)(=O)c3c(C)noc3/C=C/c3ccc(C)cc3)CC2)CC1 | · | -27% | 19%[57 µM] | · | -13% | -4%[59 µM]
CNc1sc(C(=O)c2ccc(F)cc2)c(N)c1-c1nc2ccccc2s1 | · | ? | -29% | 21µM* | 50µM* | 8.9µM*
COc1ccc(NC(=O)c2nnn(CC(=O)Nc3cc(C)cc(C)c3)c2N)c(OC)c1 | · | -18% | 11% | · | · | -26%[59 µM]
COc1ccc(C2C(C#N)=C(N)Oc3cc4c(cc32)OCO4)cc1 (stereo not drawn) | · | ? | -7% | -11% | -32% | ?
OC(c1ccccc1)(c1nc(-c2ccc(F)c(Cl)c2)cs1)C(F)(F)F (stereo not drawn) | 0 | · | · | -8% | · | ·
COc1ccc(NC(=O)c2cccc(N3C(=O)C4C5C=CC(C6CC56)C4C3=O)c2)c(OC)c1 (stereo not drawn) | 3 | ? | -7% | 24µM* | -23% | -12%
CC(C)Cc1nnc(NC(=O)CN2C(=O)c3ccccc3C2=O)s1 | -28 | -9% | -17% | ? | -31% | 25µM*
Cn1c(SCc2cc(=O)n3cc(Br)ccc3n2)nnc1C1COc2ccccc2O1 (stereo not drawn) | ? | 50µM* | 30% | -13% | ? | -18%[59 µM]
O=C(CS(=O)(=O)c1ccccc1)Nc1nnc(Cc2ccccc2)s1 | 2 | -7% | -13% | 13µM* | -26% | 32µM*
CCCn1c2ccccc2c2nnc(SCC(=O)OC)nc21 | · | -2% | 38% | -10% | 6% | 17%
CC(C)n1c(C(O)c2ccc3c(c2)OCO3)nc2ccccc21 (stereo not drawn) | · | -30% | 9% | -4% | -32% | 71µM*
COc1ccc(C2CC(c3ccc4ccccc4c3)=NN2C(=O)CN2CCC(C(N)=O)CC2)cc1 (stereo not drawn) | -2 | ? | -18% | 3% | -27% | ?
O=C(N/N=C/c1cc(Br)ccc1O)c1ccncc1 | -1 | 28µM* | 35% | 12% | 20µM* | 59%[12.7 µM]
Cc1ccccc1S(=O)(=O)NC1OC(=O)C(Cl)=C1Cl (stereo not drawn) | 1 | ? | 23% | ? | ? | -13%[59 µM]
C[C@H]1CCC(=O)N([C@H](COc2ccccc2)Cc2ccccc2)CC1 | 8 | 4% | 76% | -8% | 9% | 32µM*
COCCn1c(CCc2ccccc2)n[nH]c1=S | -1 | ? | 14% | -6% | 0% | -7%
CCn1c2ccccc2c2cc(NC(=O)CNCC3CCCO3)ccc21 (stereo not drawn) | 4 | -27%[11.4 µM] | ? | -12% | 50µM* | 13µM*
CC(C)(C)c1ccc(-c2n[nH]c(=S)n2CC2CCCO2)cc1 (stereo not drawn) | 0 | 32µM* | 0% | -8% | -19% | 7.9µM*
COc1ccc(NC(=O)CSC2=C(C#N)C(c3ccco3)C3=C(CCCC3=O)N2)c(OC)c1 (stereo not drawn) | -4 | -28% | -9% | -4% | 79µM* | 45µM*
Cc1cc(C)c(NC(=O)CCN2C(=O)c3ccccc3Sc3ncccc32)c(C)c1 | · | 2% | 25% | · | ? | 16%[59 µM]
O/N=C1\CCSc2ccc(F)cc21 | 3 | 3% | 40% | 1% | -8% | ·
